This passage reports growth results from PubChem BioAssay (NCI).

This is part of a sample that, as a whole, favours compounds with a hit. Of some 83,000 tested, about 20% had one in any assay.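 Compound tested at a single concentration for 48 hours in 96-well plates; a percent growth value below 10 was scored as active.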 Unmarked numbers belong to inactive results. Active and inactive are the calls of the source.

Among the test systems are T-47D breast; BT-549 breast; MDA-MB-435 melanoma; SW-620 colon; MCF7 breast; HCT-116 colon; HCC-2998 colon; KM12 colon.
Holding throughout (test): NCI-60 one-dose screen, 48 h (100 = growth as untreated, 0 = no growth, -100 = all killed)
Holding throughout (conditions): 10 µM

For `COc1ccc2c(c1)C(=O)/C(=C/c1ccc([N+](=O)[O-])o1)O2`, the growth is -46.9% (active) in the assay with T-47D breast; -49.9% (active) with BT-549 breast; -72.5% (active) in the assay with MDA-MB-435 melanoma; -60.4% (active) with SW-620 colon; -18.7% (active) with MCF7 breast; -44.9% (active) with HCT-116 colon. The growth in the assay on HCC-2998 colon is -78.5% (active); in the assay with KM12 colon it was -80.3% (active).
For `Cc1c2cnccc2c(C)c2c1c1cc(O)ccc1n2C(C)C`, the growth is 3.1% (active) in the assay on T-47D breast; -2.72% (active) in the assay on BT-549 breast; 8.19% (active) in the assay with MDA-MB-435 melanoma; 2.58% (active) in the assay on SW-620 colon; -3.2% (active) with MCF7 breast; -49.4% (active) in the assay on HCT-116 colon. Moreover, the values for the growth in the assay with HCC-2998 colon and in the assay on KM12 colon were 20.8% and 3.74% (active), respectively.
Take `CCOC(=O)c1cocc1C(=O)O`: the growth with T-47D breast is 104%; in the assay with BT-549 breast, 108%; in the assay on MDA-MB-435 melanoma it was 106%; with SW-620 colon, 103%; with MCF7 breast, 101%; in the assay on HCT-116 colon it was 103%. The growth in the assay with HCC-2998 colon was 103%; in the assay with KM12 colon it was 104%.
For `CCCCC(CC)CN=C(N)NC(N)=NCCCCCCN=C(N)NC(N)=NCC(CC)CCCC` (configuration not stated), the growth was -54.3% (active) in the assay on T-47D breast; -85.2% (active) in the assay with BT-549 breast; -94% (active) with MDA-MB-435 melanoma; -78% (active) with SW-620 colon; -75.7% (active) in the assay with MCF7 breast; -85.6% (active) in the assay with HCT-116 colon. The results for the growth in the assay on HCC-2998 colon and with KM12 colon were -88.8% (active) and -94.4% (active), respectively.
Consider `Cc1cc(Br)nnc1Br`, for which the growth was 90.1% with T-47D breast; 96.8% with BT-549 breast; 114% in the assay with MDA-MB-435 melanoma; 109% in the assay with SW-620 colon; 103% in the assay on MCF7 breast; 106% in the assay with HCT-116 colon. Moreover, the growth with HCC-2998 colon is 108%; with KM12 colon, 96.6%.
`CC(C)(C)c1ccc(S(=O)(=O)N[C@H]2CC[C@H]3[C@@H]4CCc5cc(OS(=O)(=O)O)ccc5[C@H]4CC[C@]23C)cc1`: the growth is 19.9% in the assay with T-47D breast; 47.5% with BT-549 breast; 49.9% in the assay with MDA-MB-435 melanoma; 56.6% with SW-620 colon; 15.3% in the assay on MCF7 breast; 26.8% in the assay with HCT-116 colon. Moreover, the growth is 73.2% in the assay with HCC-2998 colon and 40.9% in the assay on KM12 colon.
Regarding `COc1ccc(/C=C/c2nnc(/C=C/c3ccc(OC)c(OC)c3)o2)cc1OC`, the growth with T-47D breast was 19.5%; with BT-549 breast, 25.5%; in the assay on MDA-MB-435 melanoma it was 10.4%; in the assay on SW-620 colon, 18.1%; with MCF7 breast, 22.8%; with HCT-116 colon, 4.83% (active). In addition, the results for the growth in the assay with HCC-2998 colon and in the assay on KM12 colon were 54.9% and 33.7%, respectively.
For `Cc1ccc(/C=C/C(=O)C(=O)/C=C/c2ccc(C)cc2)cc1`, the growth in the assay on T-47D breast was 92.4%; in the assay with BT-549 breast, 95.3%; in the assay with MDA-MB-435 melanoma, 76.9%; with SW-620 colon it was 100%; in the assay with MCF7 breast, 23.8%; in the assay with HCT-116 colon it was -36.8% (active). Also, the growth with HCC-2998 colon was 110%; with KM12 colon, 93.8%.
For `COc1ccc2c(c1)OC(N)=C(C#N)C2c1cc(OC)c(OC)c(OC)c1` (configuration not stated), the growth in the assay with T-47D breast was 16.7%; in the assay on BT-549 breast, 5.64% (active); in the assay on MDA-MB-435 melanoma, -16.7% (active); in the assay with SW-620 colon, 17.1%; in the assay with MCF7 breast, 13.3%; in the assay with HCT-116 colon, 3.4% (active). In addition, the growth was 15% in the assay on HCC-2998 colon and -10.3% (active) with KM12 colon.
With `O=C1OC(C(Cl)(Cl)Cl)OC1C(Cl)(Cl)Cl` (configuration not stated), the growth in the assay with T-47D breast was 122%; in the assay with BT-549 breast it was 109%; in the assay with MDA-MB-435 melanoma it was 94.7%; in the assay on SW-620 colon, 125%; in the assay with MCF7 breast it was 114%; with HCT-116 colon, 105%. Also, the growth in the assay with HCC-2998 colon is 111%; in the assay with KM12 colon, 101%.
For `O=C(Nc1ccc(OCc2nnc(-c3ccc(Cl)cc3)o2)c(F)c1)Nc1ccc(Cl)c(C(F)(F)F)c1`, the growth in the assay with T-47D breast was 4.57% (active); with BT-549 breast, -13.9% (active); with MDA-MB-435 melanoma it was 8.01% (active); with SW-620 colon, 15.7%; in the assay on MCF7 breast, 3.17% (active); in the assay on HCT-116 colon, 2.12% (active). In addition, the growth with HCC-2998 colon was 9.15% (active); in the assay with KM12 colon, 3.14% (active).
Regarding `C=C(C)[C@@H]1CC[C@]2(COCCC#N)CC[C@]3(C)[C@H](CC[C@@H]4[C@@]5(C)Cc6c([nH]c7ccccc67)C(C)(C)[C@@H]5CC[C@]43C)[C@@H]12`, the growth in the assay on T-47D breast is 81.8%; in the assay with BT-549 breast, 95.3%; in the assay on MDA-MB-435 melanoma, 95.8%; with SW-620 colon, 92.6%; in the assay on MCF7 breast, 81.1%; in the assay on HCT-116 colon, 82%. In addition, the growth in the assay with HCC-2998 colon is 104%; in the assay with KM12 colon, 95.8%.
On to `CC(=O)O[C@@]12CO[C@@H]1C[C@H](O)[C@@]1(C)C(=O)[C@H](O)C3=C(C)[C@@H](OC(=O)[C@H](O)[C@@H](NC(=O)OC(C)(C)C)c4ccccc4)C[C@@](O)([C@@H](OC(=O)c4ccccc4)C12)C3(C)C` (some centres not stated), for which the growth is 65.2% in the assay with T-47D breast; 42.8% in the assay on BT-549 breast; -11.7% (active) in the assay with MDA-MB-435 melanoma; 48.1% in the assay with SW-620 colon; 16.1% in the assay on MCF7 breast; 34.6% with HCT-116 colon. Also, the growth with HCC-2998 colon is -18.8% (active); in the assay with KM12 colon, 29.6%.
As for `O=C1/C(=C/c2ccc3c(c2)OCO3)SC(=S)N1C1c2ccccc2Oc2ccccc21`, the growth in the assay on T-47D breast is 104%; in the assay on BT-549 breast, 91.1%; in the assay with MDA-MB-435 melanoma, 96.5%; in the assay on SW-620 colon, 103%; in the assay with MCF7 breast, 91.6%; in the assay on HCT-116 colon, 92.9%. The results for the growth in the assay with HCC-2998 colon and with KM12 colon were 80.1% and 96.6%, respectively.
